Hits are enriched below; roughly 21% of the tested compounds scored in any of these assays.
Shiga toxin inh: A qHTS for Small Molecule Inhibitors of Shiga Toxin | hit rate 9.2% among 290,000 | inhibition, % at 38.7 µM | Vero cells, Shiga toxin protein synthesis inhibition reporter; in the data active means inhibition mostly above about 28%, no sharp cut-off; inactive means mostly below about 43%
Pf growth 96h: Primary qHTS for delayed death inhibitors of the malarial parasite plastid, 96 hour incubation; hit rate 6.9% among 320,000; P. falciparum luciferase reporter growth, 96 h; Potency, µM (series often up to 28.7 µM), most hits filed as inhibitors
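Two parasite generations (96 h, 37 C, 5% CO2) of compound exposure in infected erythrocytes (0.05% parasitemia, 2% hematocrit). Luciferase-reporter P. falciparum; decreased luminescence indicates inhibited growth, aimed at apicoplast-acting delayed death.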
Cycloheximide cs: Cycloheximide Counterscreen for Small Molecule Inhibitors of Shiga Toxin | max response, % | cell reporter, cycloheximide protein synthesis inhibition counterscreen | hit rate 12% among 300,000; in the data active means max response mostly above about 13%, no sharp cut-off; inactive means mostly below about 14%; further: read at 38.3 µM for the half of the compounds with a filed dose
NS1 function inh: qHTS Assay for Inhibitors of Influenza NS1 Protein Function; AID 2326, 2010; hit rate 0.4% among 270,000; Potency, µM (doses to about 46.1 µM); calls by dose curve; further: actives are rising curves; nearly all actives have a fitted effect of over 50% in size
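Compounds were scored for reversing the slow growth caused by influenza A NS1 in S. cerevisiae, measured by optical density at 600 nm. Assay medium contained 2% galactose at pH 6.0; NS1-free yeast of the same strain were the positive control.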
Pf growth 48h: Primary qHTS for delayed death inhibitors of the malarial parasite plastid, 48 hour incubation. P. falciparum luciferase growth in erythrocytes, 48 h. hit rate 5.9% among 310,000. Potency, µM (series often up to 28.7 µM), actives largely listed as inhibitors
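Cell-based growth assay: transgenic P. falciparum expressing firefly luciferase, cultured in red cells within RPMI 1640 containing 0.5% w/v Albumax, 24 mM bicarbonate and gentamycin. A drop in luciferase activity indicates inhibition.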
Numbers stand for hits; – = inactive; ? = inconclusive; · = not tested or not shown. Unless noted, the call rests on the fitted dose curve; in most records, active means well fitted inhibition curve with a large enough effect; inconclusive means small, poorly fitted or top-dose-only effect, or another doubt; inactive means no such curve, though single readings can be large or run the other way.

SMILES	Shiga toxin inh	Pf growth 96h	Cycloheximide cs	NS1 function inh	Pf growth 48h
CCn1cc(C(=O)NCc2ccc3c(c2)OCO3)c(=O)c2cc(F)c(N3CCN(C)CC3)cc21	–	–	–	–	?
Cc1ccc(C(=O)NC(=C(Cl)Cl)S(=O)(=O)c2ccccc2)cc1	161.0	–	102.9	–	–
CCn1cc(CNCc2ccc(OCC(O)CN(C)Cc3ccccc3)cc2)cn1 (centres undefined)	–	?	–	–	?
O=C(NCCCN=C1NS(=O)(=O)c2ccccc21)c1ccc(F)cc1	–	–	–	–	–
CCn1c(CSc2nnc(-c3ccncc3)n2CCOC)nc2cc(C(=O)O)ccc21	–	–	–	·	–
CCN(CC)S(=O)(=O)c1ccc(C(=O)NCCCN=C2NS(=O)(=O)c3ccccc32)cc1	–	8.28µM	–	–	?
CCOC(=O)n1ccc(C(=O)Nc2ccccc2F)n1	–	?	–	–	–
CC(NS(=O)(=O)c1ccc2c(c1)OCCCO2)C(=O)O (centres undefined)	–	–	–	–	–
CCCN(CCC)C(=O)CC(c1ccccc1)c1cc(Br)ccc1O (centres undefined)	–	·	–	–	13µM
Brc1ccc(C2=Nc3ccccc3C(c3ccncc3)=NN2)cc1	–	?	–	–	–
COc1ccc(/C(N)=N/OC(=O)CCCN2C(=O)c3ccccc3C2=O)cc1OC	–	–	–	·	–
O=C(c1c[nH]c(C(=O)N2CCN(Cc3ccccc3)CC2)c1)C1CCCCC1	51	–	–	·	?
COc1cc(C=O)ccc1OS(=O)(=O)c1ccccc1[N+](=O)[O-]	–	–	22	–	–
O=C(Nc1ccc(Cl)c(-c2nc3ccccc3[nH]2)c1)c1ccc2c(c1)OCO2	–	?	20	?	–
COCCn1c(C)cc(/C=C2/SC(=O)N(C(C)C(=O)OC)C2=O)c1C (centres undefined)	89.5	–	53.0	–	–
Cc1nn(C)c(=O)n1-c1ccc(OCc2ccccc2)cc1	89	–	44	–	–
Cc1ccc(C)c(N(CC(=O)NCCSCc2ccco2)S(C)(=O)=O)c1	–	?	–	?	?
CC(=O)c1ccc(NC(=O)N2CCc3ccccc3C2)cc1	109.1	–	29.2	·	–
Cc1cccc(N=Nc2c(C)[nH]n(C(N)=S)c2=O)c1C	–	–	–	–	–
Cc1cc(N2CCOCC2)nc2cc(O)ccc12	54	–	37	–	–
CC1=NN(C(N)=S)C(=O)C1N=Nc1ccccc1O (centres undefined)	–	–	15	–	–
O/N=C/c1cn(-c2ccccc2)nc1-c1ccc2c(c1)OCCO2	–	–	–	–	?
COC(=O)c1sc(NC(=O)COc2ccccc2C)nc1C	–	–	21.4	·	–
COc1cc(Cl)cc(C2NC(=O)NC(C)=C2C(C)=O)c1OCC(=O)O (centres undefined)	–	–	–	–	·
Cc1ccn2c(=O)nc(SCC(=O)NC3CCCC3)nc2c1	·	–	·	·	–
SMILES	Shiga toxin inh	Pf growth 96h	Cycloheximide cs	NS1 function inh	Pf growth 48h
CCOc1ccc(CSC(=N)N)cc1Cl	–	?	–	–	?
CN(Cc1ccccc1)C(=O)CCC(=O)N(C)Cc1ccccc1	113.3	·	32.4	–	–
C=CCn1c(C)nnc1SCC(=O)c1[nH]c(C)c(C(C)=O)c1C	–	?	–	·	?
CCCCOc1ccc(C(=O)NCC(=O)NC(C)CCc2ccccc2)cc1 (centres undefined)	–	?	–	–	?
NC(=O)N/N=C/c1ccc(-c2ccc([N+](=O)[O-])cc2)o1	–	–	25	–	–
O=C(N/N=C\c1cccnc1)c1ccc(Br)s1	–	–	34	–	–
CC(=O)c1ccc(NC(=S)N2CCC(Cc3ccccc3)CC2)cc1	–	–	17.3	–	–
CC1(C)CC(=O)C2=C(C1)c1c(ccc3ccccc13)NC2c1ccc(C(=O)O)cc1 (centres undefined)	–	?	–	–	?
CCOc1ccc2ncc(S(=O)(=O)c3ccccc3)c(N3CCN(c4ccc(OC)cc4)CC3)c2c1	–	2.94µM	–	–	8.28µM
Cn1cccc1/C=C1\SC(=Nc2cccc(O)c2)NC1=O	99.6	?	40.3	–	–
CCN1C(=O)CC(c2ccco2)Sc2ccccc21 (centres undefined)	–	·	–	–	–
Cc1ccc(N2C(=O)[C@@H]3[C@H](C2=O)C2c4ccccc4C=CN2[C@@H]3C(=O)c2ccco2)cc1 (some centres undefined)	29	–	–	?	?
C=CCc1c(C)nc(SC)nc1Nc1ccc(C(C)=O)cc1	82.4	?	46.1	–	?
CCC1NC(=S)NC(C)=C1C(=O)c1ccccc1 (centres undefined)	–	–	–	·	–
Cc1cc(Oc2ccc(Cl)cc2)nc(-c2ccccn2)n1	–	?	–	–	?
CC1CC(C)CN(c2ncnc3c2cnn3Cc2ccc(Cl)cc2)C1 (centres undefined)	–	·	–	–	?
Cc1[nH]c2ccc3ncccc3c2c1C	–	?	15	–	–
c1ccc(CSc2nnc(-c3cccnc3)o2)cc1	74	–	31	–	–
O=C(Nc1ccc2c(c1)OCCO2)C1CCN(S(=O)(=O)c2cccs2)CC1	–	–	24.0	–	·
COc1ccccc1Nc1nnc(SCC2CCCCO2)s1 (centres undefined)	–	–	26.1	·	–
CCc1nnc(NC(=O)[C@@H](NC(=O)c2cccc(S(=O)(=O)N(CC)CC)c2)C(C)C)s1	–	·	–	–	1.65µM
CN(Cc1ccc(N(C)C)cc1)C(=O)c1cc2ccccc2o1	68	–	28	–	–
CCC(=O)O[C@@]1(C(=O)SCF)[C@@H](C)C[C@H]2[C@@H]3C[C@@H](F)C4=CC(=O)C=C[C@@]4(C)[C@]3(F)[C@@H](O)C[C@]21C	·	4.1µM	·	·	5.7µM
O=C(COc1ccccc1)N1CCN(c2ncnc3c2cnn3-c2ccccc2)CC1	–	–	–	–	?
Cc1cc(S(=O)(=O)N2CCCCC2CCNC(=O)C(=O)NCC2CCCO2)ccc1F (centres undefined)	·	–	·	·	?
Cc1nc2ccccn2c1/C(O)=C1\C(=O)C(=O)N(CCN2CCOCC2)C1c1cccs1 (centres undefined)	–	–	–	–	–
CCCC(C(=O)NC1CCCC1)N(CC1CCCO1)C(=O)CNS(=O)(=O)c1ccc(F)cc1 (centres undefined)	–	?	–	–	–
Cn1c(/C(C#N)=C/c2ccc(O)cc2)nc2ccccc21	46.9	2.33µM	50.1	–	–

From PubChem
